DAT uptake mod: human DAT dopamine uptake with cocaine, either direction; AID 449768; Q01959; LLC-PK1 hDAT cells, [14C]-dopamine uptake with cocaine IC80; actives deviate in either direction; actives 1.3% (n = 110,000); B-score at 10 µM;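 active means Z score or B-score, a plate-position-corrected score, falls beyond the plate's 99.7% confidence bounds, in either direction; inactive means both scores lie inside the 99.7% bounds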
MRP1 act: MRP-1 activation; actives 0.61% (n = 140,000); H69AR cells + doxorubicin, viability rescue, CellTiter-Glo; viability increase, % at 10 µM;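 active means viability gain under doxorubicin at or above a set limit, the compound median plus 3 SD, cut at about 4.7% in these data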;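 further: MRP-1 overexpressing cells given doxorubicin 25 µM after compound pretreatment; 18-22 h compound pretreatment then 72 h with doxorubicin before readout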
MRP resist rev: MRP-mediated drug resistance reversal; H69AR cells + 2 uM doxorubicin, CellTiter-Glo, 72 h; differential viability (reversal), % at 10 µM; AID 602; actives 0.04% (n = 85,000);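 active means viability drop by adding the cancer drug above about 55%, with treated viability meeting a 40% cutoff, limit read from the data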;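 further: larger differential means the compound sensitizes cells more to doxorubicin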
Large screens that a line does not name were inactive; ! = repeats disagree. Only some compounds are listed: those with a hit (about 1.5% of all), similar ones and a draw of the others.

CCN1CCN(Cc2ccc(NC(=O)c3ccc(C)c(NC(=O)c4csc(-c5ccncc5)n4)c3)cc2C(F)(F)F)CC1	DAT uptake mod 1.82 (no result: MRP1 act, MRP resist rev)
O=C(Cc1ccccc1)N[C@@H](Cc1ccc(O)cc1)C(=O)O	none (no result: MRP1 act, MRP resist rev)
COc1ccc(C2C(C(=O)OCC(=O)Nc3ccc(C)cc3)CCC(=O)N2c2ccc(OC)cc2)cc1 (centres undefined)	none
CCOC(=O)CCc1c(C)c2ccc(OCC(=O)N(CC)CC)c(C)c2oc1=O	DAT uptake mod 2.69
COc1ccc(CCNC(=O)COc2ccc(S(=O)(=O)N3CCOCC3)cc2)cc1	DAT uptake mod 2.44
CCN1CC(c2ccccc2)C(c2ccc(Cl)cc2)=N1 (centres undefined)	none (no result: DAT uptake mod, MRP resist rev)
Cc1nn(CCC#N)c(NC(=O)c2ccc(Cl)cc2Cl)c1P(=O)(Nc1ccc([N+](=O)[O-])cc1)N1CCOCC1 (centres undefined)	DAT uptake mod -6.49
O=[N+]([O-])c1ccc(Cl)cc1CNc1ccc(F)c(F)c1	none (no result: DAT uptake mod, MRP resist rev)
CCCCCCCNC(=O)c1ccc(N2CCC3(CC2)OCCO3)c([N+](=O)[O-])c1	none (no result: DAT uptake mod, MRP resist rev)
COC(=O)C1=C(C)NC2=C(C(=O)CC(C)(C)C2)C1c1cnn(C)c1C (centres undefined)	none (no result: DAT uptake mod, MRP resist rev)
COc1ccc(C(=O)NC(Cc2ccccc2)c2ccc3c(c2)OCCCO3)cc1 (centres undefined)	none (no result: MRP resist rev)
Cc1nc(N2CCN(Cc3nc4ccccc4[nH]3)CC2)c2oc3ccccc3c2n1	DAT uptake mod 2.51
CCCC(=O)NC(=S)Nc1ccc(C(C)=O)cc1	MRP1 act 11.1 (no result: DAT uptake mod, MRP resist rev)
CC(C(=O)Nc1cccc([N+](=O)[O-])c1)n1nnc2ccccc21 (centres undefined)	none (no result: MRP resist rev)
O=C(Nc1ccc(Cl)cc1Cl)c1n[nH]c(Cn2cncn2)n1	none (no result: MRP resist rev)
Cc1cc(C)cc(NC(=O)CCC(=O)Nc2cc(C)on2)c1	none
CCOc1ccc(OCC)c(NC(=O)CN2CCC(NC(=O)c3cccc(F)c3)CC2)c1	DAT uptake mod 3.27
Cc1ccc(NC(=O)COc2ccccc2C(=O)Nc2ccccc2)cc1Cl	none (no result: DAT uptake mod, MRP resist rev)
CCCC12C(=O)C(C)(C(c3ccccc3)=C1c1ccccc1)C1C(=O)N(c3ccc(C)cc3)C(=O)C12 (centres undefined)	none (no result: DAT uptake mod, MRP resist rev)
Clc1ccc(CSc2nnc(-c3sccc3-n3cccc3)o2)cc1	none (no result: MRP resist rev)
COC(C[C@@H]1O[C@@H]1[C@@H](O)COCc1ccccc1)OC	none (no result: MRP1 act, MRP resist rev)
CC1=NN(C(=O)c2ccc(C)o2)C(O)(c2ccccc2)C1 (centres undefined)	none (no result: DAT uptake mod, MRP resist rev)
O=C(NCCCn1ccnc1)c1ccc(Br)c(S(=O)(=O)N2CCOCC2)c1	DAT uptake mod -8.36
CCOc1ccccc1NC(=O)N1CCCC(c2nc3c(nnn3Cc3ccc(C)cc3)c(=O)[nH]2)C1 (centres undefined)	none
CCCOc1ccc(-c2nc(OC)c3ccccc3n2)cc1	none
Cc1cccc(NC(=O)c2cccc(NS(=O)(=O)c3ccc(Cl)cc3)c2)c1	none (no result: MRP resist rev)
O=C(NC(Cc1ccccc1)c1ccc2c(c1)OCCCO2)c1ccccc1F (centres undefined)	DAT uptake mod 2.63 (no result: MRP resist rev)
CCC(Sc1nc(-c2ccccc2)c(C#N)c(=O)[nH]1)C(=O)Nc1cc(C)on1 (centres undefined)	MRP1 act 10.6
Cn1cccc1/C=N/n1cnnc1	DAT uptake mod 2.8
CCSc1nc(-c2ccccc2)c(C#N)c(=O)[nH]1	none
CC1(C(=O)NCCc2c[nH]c3ccccc23)C=CCN1C(=O)c1ccccc1 (centres undefined)	none (no result: MRP resist rev)
CCSc1nnc(-c2ccc(C)cc2)c2ccccc12	MRP1 act 5.6 (no result: DAT uptake mod, MRP resist rev)
CC(C)Cc1nc2oc3c(N4CCN(CCO)CC4)ncnc3c2c2c1CCCC2	DAT uptake mod 2.43
CCCCCN=Cc1c(C)[nH]n(-c2nc3ccccc3s2)c1=O	DAT uptake mod 2.51
Cc1ccc(NC(=S)Nc2ccc(Br)cc2)cc1	none (no result: MRP resist rev)
COc1cccc(/C=N/N2CCN(c3ccncc3S(=O)(=O)N3CCCCC3)CC2)c1	none (no result: DAT uptake mod, MRP resist rev)
CCCn1nc(NC(=O)c2ccncc2)c2cc3ccccc3nc21	none
O=C(c1nn(Cc2ccccc2)c(=O)c2ccccc12)N1CCN(C/C=C/c2ccccc2)CC1	DAT uptake mod 4.05
Cc1ccc2nc(NCCO)nc(-c3ccccc3)c2c1	none (no result: DAT uptake mod)
CCN(CC)CCOC(=O)/C=C/c1ccccc1OC	none (no result: DAT uptake mod, MRP resist rev)
CCC1SC2=NC(C)=C(C(=O)OCC(C)C)C(/C=C/c3ccccc3OC)N2C1=O (centres undefined)	none
CSCCC1(C(=O)O)NC(c2ccccc2O)C2C(=O)N(C(C)C)C(=O)C21 (centres undefined)	DAT uptake mod -2.55
c1ccc(-n2ncc3c(NCc4cccnc4)ncnc32)cc1	DAT uptake mod 2.56
COc1c(Cl)cc(Cl)cc1C(=O)Nc1ccccc1N1CCN(C(C)=O)CC1	none (no result: DAT uptake mod, MRP1 act)
N#CCCN(Cc1cccnc1)C(=O)c1sc2cc(F)ccc2c1Cl	none (no result: DAT uptake mod, MRP resist rev)
COc1ccc(C2C(C(=O)OCC(=O)NC(C)(C)C)CCC(=O)N2c2ccc(C)cc2)cc1OC (centres undefined)	MRP1 act 5.7 (no result: MRP resist rev)
COc1ccc(C)cc1-n1nnnc1SCc1nc2ccccc2s1	none (no result: DAT uptake mod)
O=C(c1cccs1)N1N=C(c2ccccc2)CC1c1ccccc1 (centres undefined)	none (no result: MRP resist rev)
COc1ccc(OC)c(S(=O)(=O)n2ccnc2C)c1	none

Screening data deposited in PubChem BioAssay by several laboratories.
